Compounds without any hit were thinned out: in the full panel of roughly 79,000, 15% have a hit. Calls of active or inactive are those of the source. Rule as the data show it: active = growth inhibition above about 70%; inactive = the rest.
Tests used:
[1] = NCI Yeast Anticancer Drug Screen. Data for the rad50 strain (AID 155);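 also: 0% = growth of vehicle-only cultures of the same strain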; settings: S. cerevisiae rad50 strain growth inhibition; at 50.0 µM; hits give high values
Procedure, shortened: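 Compounds were tested on a yeast strain with an engineered DNA damage repair alteration; the reported value is growth inhibition normalised to vehicle treatment.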

[2] = NCI Yeast Anticancer Drug Screen. Data for the mec2-1 strain (AID 157); settings: S. cerevisiae mec2-1 strain, at 50.0 µM, hits give high values
Procedure, shortened: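 Test agents were screened against the mec2-1 yeast strain, with defined DNA repair or cell cycle alteration. Growth was scored as inhibition against vehicle-only controls.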

[3] = NCI Yeast Anticancer Drug Screen. Data for the sgs1 mgt1 strain (AID 161);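 also: 0% = growth of cultures given vehicle only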; settings: S. cerevisiae sgs1 mgt1 strain, at 50.0 µM, hits give high values
Procedure, shortened: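 Test agents were incubated with a DNA-repair-mutant yeast strain. Growth was then read and compared against vehicle-treated controls.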

[4] = NCI Yeast Anticancer Drug Screen. Data for the cln2 rad14 strain (AID 165);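 also: 0% = growth equal to vehicle treated cultures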; settings: S. cerevisiae cln2 rad14 strain, at 50.0 µM, hits give high values
Procedure, shortened: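 Growth of compound-exposed yeast (cln2 rad14 genotype) measured and expressed as inhibition relative to vehicle.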

[5] = NCI Yeast Anticancer Drug Screen. Data for the bub3 strain (AID 167); settings: S. cerevisiae bub3 mutant strain, at 50.0 µM, hits give high values
Procedure, shortened: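 Growth of a checkpoint-deficient yeast mutant is measured after compound exposure. Values represent inhibition relative to vehicle.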

[6] = NCI Yeast Anticancer Drug Screen. Data for the mlh1 rad18 strain (AID 175); settings: S. cerevisiae mlh1 rad18 strain growth inhibition; at 50.0 µM; hits give high values
Procedure, shortened: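 In this whole-cell yeast screen, a strain with altered DNA damage repair is challenged with compound, and its growth is measured against matched vehicle-treated controls.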

Measured: growth inhibition

O=C1CC=C2C3CC4N(CCC45c4ccccc4N1C25)C/C3=C\CO (stereo not drawn)
inactive: [1] 22.8% | [2] -11.7% | [3] -5.3% | [4] 0% | [5] 37% | [6] -38%

O=C(COc1ccc(Cl)c(Cl)c1)Nc1ccccc1S(=O)(=O)F
inactive: [1] 27.6% | [2] -5.35% | [3] -3.8% | [4] 21.6% | [5] 5.15% | [6] 21.4%

C[C@]12CC[C@H]3[C@@H](CC=C4C=C(P(=O)(O)O)CC[C@@]43C)[C@@H]1CC[C@@H]2O
inactive: [1] -8.1% | [2] 5.2% | [3] -8.55% | [4] -56.3% | [5] -12.9% | [6] -10.1%

Cc1ccc(NC(=O)CCc2ccc(N3C(N)=NC(N)=NC3(C)C)cc2Cl)cc1S(=O)(=O)F
active: [2] 72.3%
inactive: [1] 54.6% | [3] 64.2% | [4] -5.25% | [5] -25.9% | [6] 15%

CN(C)P1(N(C)C)=NP(c2ccccc2)(c2ccccc2)=NP(N(C)C)(N(C)C)=N1
inactive: [1] 13.3% | [2] 20.9% | [3] 47.5% | [4] 24.2% | [5] 1.9% | [6] 48.2%

O=[N+]([O-])c1cccc2ncccc12
inactive: [1] -2.95% | [2] -14.4% | [3] 18.4% | [4] -6.55% | [5] 17.7% | [6] 9.3%

CCCCOP(=O)(OCCCC)Oc1ccc2ccccc2c1
active: [1] 93.1% | [2] 93.2% | [3] 95.4% | [4] 92.8% | [5] 95.1% | [6] 95.4%

O=C(O)C1C2Cc3ccccc3C1c1ccccc12 (stereo not drawn)
inactive: [1] -1.6% | [2] -7.55% | [3] 0.95% | [4] 0.6% | [5] -13.7% | [6] -10%

C=C[Se](=C(C#N)C#N)c1ccccc1 (stereo not drawn)
inactive: [1] -3.35% | [2] 28% | [3] 5.75% | [4] 4.35% | [5] -16.4% | [6] 0.7%

[C-]#[O+].[C-]#[O+].[C-]#[O+].[Mo].c1ccc(P(CC[PH+](CC[PH+](CC[PH+](c2ccccc2)c2ccccc2)c2ccccc2)c2ccccc2)c2ccccc2)cc1 (stereo not drawn)
inactive: [1] 30.8% | [2] 27.5% | [3] 43.4% | [4] 37.7% | [5] 32.5% | [6] 44.1%

O=C(Nc1cc(S(=O)(=O)O)cc2cc(S(=O)(=O)O)c(N=Nc3ccc([As](=O)(O)O)cc3)c(O)c12)c1ccc([N+](=O)[O-])cc1
inactive: [1] 12.7% | [2] 1.7% | [3] -7.45% | [4] -9.1% | [5] -3.4% | [6] 6.55%

[Cl][Co][Br].[NH-]CC[NH-].[NH-]CC[NH-]
inactive: [1] -12.7% | [2] 3.95% | [3] 13.9% | [4] -42.1% | [5] 36.4% | [6] 21.2%

C/C=C/C(C)C1(CCC)C(=O)NC(=O)NC1=O (stereo not drawn)
inactive: [1] 0.35% | [2] 2.6% | [3] -3.8% | [4] -37.2% | [5] 8.5% | [6] -3.8%

CNC(=O)c1[nH]cnc1/N=N/N(C)N
active: [1] 85.2% | [2] 91.8% | [3] 90.5% | [4] 87.9% | [5] 89% | [6] 89.3%

FC(F)(F)c1ccc2c(c1)N(CCCl)c1ccccc1S2
inactive: [1] 4.3% | [2] -8.05% | [3] -2.4% | [4] -79.2% | [5] 1.5% | [6] -4.6%

O=C1CCCCC1CN1CCCCC1 (stereo not drawn)
inactive: [1] 4.8% | [2] -3.2% | [3] -2.45% | [4] -3.25% | [5] 3.45% | [6] 1.25%

O=C(O)/C=C/c1ccc(S(=O)(=O)F)cc1
inactive: [1] 36.4% | [2] -16% | [3] 16.6% | [4] 15.9% | [5] 34% | [6] 20.6%

CN(C)C(=O)Sc1c(Cl)cc(Cl)cc1S(=O)(=O)F
inactive: [1] 43.1% | [2] 6.9% | [3] 56% | [4] 32.6% | [5] -3.2% | [6] 20.6%

NC(C/C=C/P(=O)(O)O)C(=O)O (stereo not drawn)
inactive: [1] -20.4% | [2] -17.1% | [3] -14.8% | [4] 13.2% | [5] 19.9% | [6] -33%

Cc1ccc(OP(=O)(Oc2ccc(C)cc2)Oc2ccc(C)cc2)cc1.Cc1ccc(OP(=O)(Oc2ccc(C)cc2)Oc2ccc(C)cc2)cc1.Cc1ccc(OP(=O)(Oc2ccc(C)cc2)Oc2ccc(C)cc2)cc1.Cc1ccc(OP(=O)(Oc2ccc(C)cc2)Oc2ccc(C)cc2)cc1.[Cr+3].[O-][Cl+3]([O-])([O-])O
inactive: [1] 0.95% | [2] -2.2% | [3] 0.15% | [4] -3.05% | [5] -4.35% | [6] -3.55%

O=[As](O)(O[As](=O)(O)c1ccccc1)c1ccccc1
inactive: [1] 24.4% | [2] 18.1% | [3] 17.1% | [4] 5% | [5] -0.05% | [6] 28.5%

Cc1cc2oc(=O)c3c(c2c(O)c1CN1CCOCC1)CCCC3
inactive: [1] 34.1% | [2] 14.4% | [3] 16.5% | [4] 15.6% | [5] 18.1% | [6] 15.8%

CCC(=O)OC1(c2ccccc2)CCN(CCC(=O)c2ccccc2)CC1C (stereo not drawn)
inactive: [1] 48.6% | [2] 36.6% | [3] 47.8% | [4] 38.6% | [5] 27.1% | [6] 37.3%

CCN(CC)C1CCCCC1
inactive: [1] 19.8% | [2] 16.1% | [3] -0.9% | [4] -35.7% | [5] -0.9% | [6] 11.2%

O=C(Nc1ccc(S(=O)(=O)F)cc1)c1ccc2ccccc2c1O
inactive: [1] 9.85% | [2] 31.8% | [3] 32.5% | [4] 2.15% | [5] 27.9% | [6] 25.4%

COc1cc(-c2ccc(N)c(OC)c2)ccc1N
inactive: [1] 26.7% | [2] 7.9% | [3] 20.2% | [4] 5.8% | [5] -2.45% | [6] 30.1%

O=[N+]([O-])c1ccc2sc3ccccc3c2c1
inactive: [1] 63.1% | [2] 12.2% | [3] 26.3% | [4] 44% | [5] -3.35% | [6] 58.8%

CN(N)c1ccc([N+](=O)[O-])cc1[N+](=O)[O-]
inactive: [1] -5.75% | [2] -39.1% | [3] -29.8% | [4] -6.2% | [5] -3.2% | [6] -39.1%

O=C(OCC1CCCN2CCCCC12)c1ccncc1 (stereo not drawn)
inactive: [1] 4.9% | [2] 2.9% | [3] 48.4% | [4] 15.4% | [5] 34.3% | [6] 2.35%

Cc1cc(C)c(O)c(CN2CCCCC2)c1
inactive: [1] 4.35% | [2] 13.1% | [3] 32.8% | [4] -4% | [5] 19.6% | [6] 14.5%

CC1CCCCN1 (stereo not drawn)
inactive: [1] 5.35% | [2] -1% | [3] -9.85% | [4] 10.2% | [5] 13.5% | [6] 2.85%

SCCS
inactive: [1] -20.1% | [2] -5.2% | [3] -14.6% | [4] -5.6% | [5] -27.7% | [6] -25.7%

O=c1[nH]c(=O)n(Cl)c(=O)n1Cl
inactive: [1] 16.4% | [2] 23.1% | [3] 14.2% | [4] 6.2% | [5] 31% | [6] 21.9%

CNN(C)P(=O)(Oc1ccccc1)N(C)NC
inactive: [1] 5.5% | [2] -7.3% | [3] -9.15% | [4] 7.9% | [5] -2.1% | [6] -5.15%

CCN1/C(=C/C=C2\CCC(/C=C/c3sc4ccc(Cl)cc4[n+]3CC)=C2N(c2ccccc2)c2ccccc2)Sc2ccc(Cl)cc21
inactive: [1] 14.4% | [2] 32.2% | [3] 64.9% | [4] 4.05% | [5] 57.4% | [6] 56.7%

O=S(OO)c1cc(Cl)c(O)c(Cl)c1 (stereo not drawn)
inactive: [1] 3.5% | [2] -24.1% | [3] -1.55% | [4] 7.55% | [5] -10.7% | [6] 3.4%

COC(=O)CP(=O)(OC)OCC(F)(F)F (stereo not drawn)
inactive: [1] -32.8% | [2] -14.4% | [3] -23.5% | [4] -6% | [5] -33.6% | [6] -25.3%

COc1ccc(CCN2CCOCC2)cc1
inactive: [1] 31.9% | [2] 2.15% | [3] 47.8% | [4] 9.25% | [5] 34% | [6] 34.2%

— PubChem BioAssay (NCI)
